# According to PubChem BioAssay (NCATS):
# Where “and” joins values, the source holds several entries; their conditions need not be identical. Identical values can stand only once. Results filed as inconclusive are left out. A call without a number means that no potency is given here. A structure can be active in one record and inactive in another. Calls of active or inactive are those of the source. Calls come from the whole dose curve; as a rule, active = well fitted curve in either direction with a large enough effect; inconclusive = small, poorly fitted or top-dose-only effect; inactive = flat fitted curve, though single readings scatter.
# Molecular target: Lysosomal alpha-glucosidase (Homo sapiens) (UniProt P10253)
# Assay: Confirmation of Inhibitors and Activators of Purified Human alpha-Glucosidase (AID 2115)
# Conditions: purified human GAA enzyme activity; series mostly up to 76.2 µM
# Description: NIH Chemical Genomics Center [NCGC]
# NIH Molecular Libraries Probe Production centers Network [MLPCN]
# Assay Submitter (PI): Wei Zheng
# Alpha-glucosidase is responsible for hydrolysis of terminal, non-reducing 1,4-linked alpha-D-glucose residues with release of alpha-D-glucose. It is a lysosomal hydrolase that is required for the degradation of a small percentage (1-3%) of cellular glycogen in human. Deficiency of this enzyme results in glycogen-storage disease type II (GSDII), also referred to as Pompe disease, an autosomal recessive disorder. Structurally normal glycogen is accumulated in lysosomes and cytoplasm in affected patients, primarily in muscle tissues. Excessive glycogen storage within lysosomes may interrupt normal functioning of other organelles and leads to cellular injury. In turn, this leads to enlargement and dysfunction of the entire organ involved (eg, cardiomyopathy and muscle weakness).
# It has reported that the improper folding and trafficking of alpha-glucosidase resulting from the genetic mutations may account for a significant number of Pompe patients. […] We optimized this alpha-glucosidase assay in 1536-well plate format for identifying the novel small molecule inhibitors with the structures other than the sugar analogs in order to develop the new pharmacological chaperones.
# NCGC Assay Protocol Summary:
# This is a fluorogenic enzyme assay with 4-methylumbelliferyl-alpha-D-[…] as the substrate and human […] as the enzyme preparation. Upon the hydrolysis of this fluorogenic substrate, the resulting product, 1. 4-methyllumbelliferone, can be excited at 365 nm and emits at 440 nm which can be detected by a standard fluorescence plate reader. Data were normalized to the controls for basal activity (without enzyme) and 100% activity (with enzyme). The AC50 values were determined from concentration-response data modeled with the standard Hill equation.
# Assay buffer: 50 mM citric acid (titrated with potassium phosphate to pH 5.0), 0.005% Tween-20, pH 5.0. (pH 5.0 is an optimal condition for this enzyme assay)
# 1536-well assay protocol for the human alpha-glucosidase:
# (1) Add 2 ul/well of enzyme (4 nM final)
# (2) Add 23 nL compounds in DMSO solution. The final titration was 0.7 nM to 77 uM.
# (3) Add 1 ul of substrate (400 uM final)
# (4) Incubate at room temperature for 20 min.
# (5) Add 2 ul stop solution (1M NaOH and 1M Glycine mixture, pH 10)
# (6) Detect the assay plate in a ViewLux plate reader (PerkinElmer) with Ex=365 nm and Em=440nm.
# Keywords: Alpha-glucosidase, Pompe Disease, pharmacological chaperone, chaperone therapy, high throughput screening, alpha-glucosidase inhibitor, MLSMR, MLSCN, NIH Roadmap, qHTS and NCGC
row,Compound,Potency
1,O=C1Cc2cc(S(=O)(=O)N3CCN(c4cccc(C(F)(F)F)c4)CC3)ccc2N1,14.9 µM (active)
2,CC(=O)c1ccc(N2CCN(C(=O)c3ccc4c(c3)CCC(=O)N4)CC2)cc1,inactive
3,CC(=O)c1ccc(N2CCN(S(=O)(=O)c3ccc4c(c3)CCCN4C(C)=O)CC2)cc1,inactive
4,O=C1Cc2cc(S(=O)(=O)N3CCNCC3)ccc2N1,inactive
5,CC(=O)c1ccc(N2CCN(S(=O)(=O)c3ccc(N4CCCC4=O)cc3)CC2)cc1,inactive
6,CC(=O)c1ccc(N2CCN(S(=O)(=O)c3ccc4c(c3)CC(=O)N4)CC2)cc1,730 nM (active) and 749 nM (active) and 819 nM (active)
7,CC(=O)c1ccc(N2CCN(S(=O)(=O)c3ccc4c(c3)oc(=O)n4C)CC2)cc1,inactive
8,CC(=O)c1ccc(N2CCN(S(=O)(=O)c3ccc4c(c3)CCC(=O)N4)CC2)cc1,inactive
9,CC(=O)c1ccc(N2CCN(S(=O)(=O)c3ccc4c(c3)OCC(=O)N4)CC2)cc1,inactive
10,CC(=O)c1ccc(N2CCN(S(=O)(=O)c3ccc4[nH]c(=O)oc4c3)CC2)cc1,inactive
11,COc1ccc(N2CCN(S(=O)(=O)c3ccc4c(c3)CC(=O)N4)CC2)cc1,23.7 µM (active)
12,CC(=O)N1CCN(S(=O)(=O)c2ccc3c(c2)CC(=O)N3)CC1,11.9 µM (active)
13,CC(=O)c1ccc(N2CCN(S(=O)(=O)c3ccc4c(c3)C(Cl)(Cl)C(=O)N4)CC2)cc1,32.6 µM (active) and inactive
14,CC(=O)c1ccc(N2CCN(S(=O)(=O)c3ccc4c(c3)CCCC(=O)N4)CC2)cc1,inactive
15,CC(=O)c1ccc(N2CCN(C(=O)c3ccc4c(c3)CC(=O)N4)CC2)cc1,inactive
16,O=Cc1ccc(N2CCN(S(=O)(=O)c3ccc4c(c3)CC(=O)N4)CC2)cc1,3.66 µM (active)
17,CC(=O)c1ccc(N2CCN(S(=O)(=O)c3cc4c(cc3Cl)NC(=O)C4)CC2)cc1,1.63 µM (active) and 4.61 µM (active)
18,O=C1Cc2cc(S(=O)(=O)N3CCN(c4ccc([N+](=O)[O-])cc4)CC3)ccc2N1,3.66 µM (active)
19,Cc1ccc(N2CCN(S(=O)(=O)c3ccc4c(c3)CC(=O)N4)CC2)cc1,inactive
20,CC(=O)c1ccc(N2CCN(S(=O)(=O)c3ccc4c(c3)CC(C)N4C(C)=O)CC2)cc1 (configuration not stated),inactive
21,CC(=O)Nc1ccc(S(=O)(=O)N2CCN(c3ccc(C(C)=O)cc3)CC2)cc1,inactive
22,O=C1Cc2cc(S(=O)(=O)N3CCN(c4ccc(O)cc4)CC3)ccc2N1,1.88 µM (active)
23,CC(=O)c1ccc(N2CCN(S(=O)(=O)c3ccc4c(c3)C(=O)OC4)CC2)cc1,inactive
24,CC(=O)c1ccc(N2CCN(S(=O)(=O)c3ccc4[nH]c(=O)[nH]c4c3)CC2)cc1,inactive
25,CC(=O)c1ccc(N2CCN(S(=O)(=O)c3ccc4c(c3)n(C)c(=O)n4C)CC2)cc1,inactive
26,O=C1Cc2cc(S(=O)(=O)N3CCN(c4ccc(CO)cc4)CC3)ccc2N1,13 µM (active)
27,N#Cc1ccc(N2CCN(S(=O)(=O)c3ccc4c(c3)CC(=O)N4)CC2)cc1,2.91 µM (active)
